According to PubChem BioAssay (Tox21):
Inconclusive results are not listed. Active and inactive are the calls of the source. Unless noted, calls follow the shape of the full dose curve.

Legend:
[1] = Nuclear factor erythroid 2-related factor 2/antioxidant responsive element (Nrf2/ARE) small molecule agonists: qHTS cell viability counter screen in human keratinocytes (AID 1919968; active = well fitted curve in the direction sought with a large enough effect in the repeat runs; an effect the other way counts as inactive or inconclusive; also: nearly all actives have a fitted effect of over 55% in size)
Summary of the method: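 CellTiter-Fluor fluorescence, read 1 h after reagent, gave viability in the same wells as the ARE-luciferase assay. KeratinoSens cells (1,500/well) had 23 h compound exposure at 37 C/5% CO2 following 5 h plating.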

[2] = Nuclear factor erythroid 2-related factor 2/antioxidant responsive element (Nrf2/ARE) small molecule agonists: luciferase reporter gene qHTS assay in human keratinocytes (AID 1919969); also: nearly all actives have a fitted effect of over 35% in size; also: potency is read from the fitted curve at half-maximal effect
[3] = molecular target: Gonadotropin-releasing hormone receptor (Homo sapiens) (UniProt P30968); assay: Human gonadotropin-releasing hormone receptor (GnRHR) small molecule agonists, calcium flux assay in GnRHR-HEK293 cells (AID 1920063); also: nearly all actives have a fitted effect of over 35% in size
Sequence of Gonadotropin-releasing hormone receptor (Homo sapiens) (P30968 whole entry, looked up): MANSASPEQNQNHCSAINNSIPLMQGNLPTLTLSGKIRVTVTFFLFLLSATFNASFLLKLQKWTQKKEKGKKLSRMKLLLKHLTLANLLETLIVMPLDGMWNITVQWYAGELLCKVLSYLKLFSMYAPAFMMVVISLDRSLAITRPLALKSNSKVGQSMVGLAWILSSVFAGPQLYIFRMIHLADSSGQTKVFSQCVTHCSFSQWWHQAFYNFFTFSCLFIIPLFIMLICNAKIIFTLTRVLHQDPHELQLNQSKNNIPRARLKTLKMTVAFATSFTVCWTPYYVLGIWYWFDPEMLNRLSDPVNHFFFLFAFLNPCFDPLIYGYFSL
Summary of the method: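 Agonist mode: compounds at 15 concentrations, in triplicate, went onto calcium dye-loaded GnRHR-HEK293 cells. Intracellular calcium was then followed as 480/540 nm fluorescence at 1 s intervals over 3 min.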

[4] = molecular target: KiSS-1 receptor (Homo sapiens) (UniProt Q969F8); assay: Human kisspeptin (KISS1R) small molecule agonists, calcium flux assay in KISS1R-HEK293 cells (AID 1920064; active = well fitted curve in the direction sought with a large enough effect in the repeat runs; an effect the other way counts as inactive or inconclusive)
Sequence of KiSS-1 receptor (Homo sapiens) (Q969F8 whole entry, looked up): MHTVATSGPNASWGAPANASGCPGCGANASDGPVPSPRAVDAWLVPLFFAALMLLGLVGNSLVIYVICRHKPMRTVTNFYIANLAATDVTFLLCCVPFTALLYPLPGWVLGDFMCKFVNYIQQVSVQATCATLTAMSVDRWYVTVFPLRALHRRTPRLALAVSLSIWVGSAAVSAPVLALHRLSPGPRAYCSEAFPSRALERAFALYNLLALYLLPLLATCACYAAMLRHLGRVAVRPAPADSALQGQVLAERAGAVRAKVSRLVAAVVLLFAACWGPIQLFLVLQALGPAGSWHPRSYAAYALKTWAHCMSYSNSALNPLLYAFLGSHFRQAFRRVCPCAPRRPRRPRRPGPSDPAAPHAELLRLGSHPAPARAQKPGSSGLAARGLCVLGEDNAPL
Summary of the method: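 Agonist mode: intracellular calcium rise tracked at 1 s intervals over 3 min (480/540 nm) immediately after compound addition to dye-loaded KISS1R-HEK293 stable cells. Each compound tested at 15 concentrations in triplicate.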

[5] = G protein-coupled receptor (GPCR) small molecule agonists, calcium flux assay: HEK293 wild type cell line counter screen (AID 1920065)
Summary of the method: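 Calcium flux counter screen: compound added in agonist mode at 15 concentrations in triplicate to dye-loaded parental HEK293 cells. Fluorescence (480/540) read kinetically for 3 min; ATP served as positive control.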

[6] = p53 small molecule agonists, cell-based qHTS assay with human liver microsomes (AID 1963577);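 also: p53 response element beta-lactamase reporter cells with liver microsomes plus NADPH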
Summary of the method: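 p53RE-bla cells; 5 h settle, 37 C/5% CO2; cpd + HLM 0.5 mg/mL + NADPH 0.5 mg/mL (final); 16 h 37 C; LiveBLAzer 2 h RT dark; fluorescence readout.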

[7] = p53 small molecule agonists, cell-based qHTS assay with rat liver microsomes (AID 1963578)
Summary of the method: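 Rat liver microsome activation: microsomes 0.5 mg/mL, NADPH 0.5 mg/mL final; p53RE-bla cells, 16 h 37 C; LiveBLAzer readout, 2 h RT dark.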

[8] = p53 small molecule agonists, cell-based qHTS assay with human liver microsomes: qHTS cell viability counter screen (AID 1963579); also: nearly all actives have a fitted effect of over 45% in size
Summary of the method: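 Luminescent CellTiter-Glo read-out, 30 min at room temperature, gauged cytotoxicity in p53RE-bla cells exposed 16 h at 37 C to DMSO-dissolved compounds with metabolic activation by human liver microsomes and NADPH, each 0.5 mg/mL final.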

[9] = p53 small molecule agonists, cell-based qHTS assay with rat liver microsomes: qHTS cell viability counter screen (AID 1963580); also: nearly all actives have a fitted effect of over 45% in size
Summary of the method: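 Rat liver microsome (0.5 mg/mL final) and NADPH (0.5 mg/mL final) co-incubation with compounds for 16 h at 37 C on HCT-116 p53RE-bla cells; cytotoxicity taken from intracellular ATP luminescence.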

[10] = p53 small molecule agonists, cell-based qHTS assay: qHTS cell viability counter screen (AID 1963581); also: nearly all actives have a fitted effect of over 45% in size
Summary of the method: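 Counter screen read by CellTiter-Glo luminescence (ATP content, 30 min at room temperature), run in the same wells as the beta-lactamase reporter read. HCT-116 p53RE-bla cells saw compounds for 16 h at 37 C.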

[11] = p53 small molecule agonists, cell-based qHTS assay (AID 1963582; active = well fitted activation curve with a large enough effect in the signal ratio in the repeat runs, not every such curve was filed as active; the % refers to the signal ratio; also: potency is read from the fitted curve at half-maximal effect)
Summary of the method: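 Read-out is beta-lactamase FRET fluorescence after 2 h at room temperature with LiveBLAzer B/G substrate. p53 response element-bla cells were treated 16 h at 37 C with compounds in DMSO, added 5 h after seeding.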

[12] = molecular target: 5-hydroxytryptamine receptor 2A (Homo sapiens) (UniProt P28223); assay: 5-hydroxytryptamine receptor 2A (HTR2A) small molecule antagonists, cell-based qHTS assay (AID 1963586); also: nearly all actives have a fitted effect of over 45% in size
Sequence of 5-hydroxytryptamine receptor 2A (Homo sapiens) (P28223 whole entry, looked up): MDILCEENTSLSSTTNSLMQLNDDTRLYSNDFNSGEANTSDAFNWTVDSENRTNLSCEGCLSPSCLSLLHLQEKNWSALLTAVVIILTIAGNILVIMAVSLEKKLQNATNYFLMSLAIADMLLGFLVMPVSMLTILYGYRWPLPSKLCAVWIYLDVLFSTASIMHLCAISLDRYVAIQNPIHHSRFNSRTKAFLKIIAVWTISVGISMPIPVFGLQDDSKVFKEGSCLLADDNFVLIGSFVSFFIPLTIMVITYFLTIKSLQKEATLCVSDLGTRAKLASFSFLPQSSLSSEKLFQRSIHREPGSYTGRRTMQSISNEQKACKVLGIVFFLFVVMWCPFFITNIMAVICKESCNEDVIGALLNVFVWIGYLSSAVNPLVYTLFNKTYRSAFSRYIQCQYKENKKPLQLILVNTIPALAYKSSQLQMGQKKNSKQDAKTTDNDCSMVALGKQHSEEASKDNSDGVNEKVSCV
Summary of the method: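 CHO cells stably expressing human HTR2A were plated for 18 h at 37 C, then loaded with calcium dye for 1 h. Compounds were preincubated 5 min at room temperature before DOI (4 nM solution) was added. Kinetic fluorescence was read for 3 min.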

[13] = molecular target: 5-hydroxytryptamine receptor 2A (Homo sapiens) (UniProt P28223); assay: 5-hydroxytryptamine receptor 2A (HTR2A) small molecule agonists, cell-based qHTS assay (AID 1963587); also: nearly all actives have a fitted effect of over 30% in size
Summary of the method: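 Kinetic calcium-flux fluorescence (2 min, 1 sec intervals) after compound addition in agonist mode. HTR2A-CHO cells were cultured 18 h, then dye-loaded 1 h at 37 C.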

[14] = molecular target: Muscarinic acetylcholine receptor M1 (Homo sapiens) (UniProt P11229); assay: Cholinergic receptor muscarinic 1 (CHRM1) small molecule agonists, cell-based qHTS assay (AID 1963589); also: nearly all actives have a fitted effect of over 35% in size; also: potency is read from the fitted curve at half-maximal effect
Sequence of Muscarinic acetylcholine receptor M1 (Homo sapiens) (P11229 whole entry, looked up): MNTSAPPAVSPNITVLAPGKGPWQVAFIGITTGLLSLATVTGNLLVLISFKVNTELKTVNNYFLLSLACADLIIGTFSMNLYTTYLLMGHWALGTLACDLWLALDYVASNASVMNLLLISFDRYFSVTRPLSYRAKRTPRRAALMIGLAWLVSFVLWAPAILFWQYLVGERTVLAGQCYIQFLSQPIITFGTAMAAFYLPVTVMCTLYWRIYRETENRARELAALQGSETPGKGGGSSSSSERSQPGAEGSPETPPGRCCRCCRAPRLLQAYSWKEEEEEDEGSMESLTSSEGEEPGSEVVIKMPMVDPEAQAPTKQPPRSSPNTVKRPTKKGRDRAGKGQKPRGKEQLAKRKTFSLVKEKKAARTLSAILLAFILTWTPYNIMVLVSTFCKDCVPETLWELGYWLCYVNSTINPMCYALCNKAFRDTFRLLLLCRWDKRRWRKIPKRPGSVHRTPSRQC
Summary of the method: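 Agonist-mode calcium-flux screen: compounds at 15 concentrations, three independent runs, were pin-transferred onto dye-loaded human CHRM1-CHO cells. Fluorescence was then recorded kinetically every second over minutes.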

[15] = cAMP Responsive Elements (CRE) small molecule agonists, cell-based qHTS assay (AID 1963590)
Summary of the method: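 Agonist mode: compound added to CRE-bla HEK 293T cells (2,000/well, 18 h after plating) for 3 h at 37 C/5% CO2. Reporter activity detected via FRET beta-lactamase substrate, 2 h room-temperature loading.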

[16] = molecular target: Beta-2 adrenergic receptor (Homo sapiens) (UniProt P07550); assay: Adrenergic beta2 receptor (ADRB2) small molecule antagonists, cell-based qHTS assay (AID 1963592); also: series mostly up to about 92 µM; nearly all actives have a fitted effect of over 50% in size
Sequence of Beta-2 adrenergic receptor (Homo sapiens) (P07550 whole entry, looked up): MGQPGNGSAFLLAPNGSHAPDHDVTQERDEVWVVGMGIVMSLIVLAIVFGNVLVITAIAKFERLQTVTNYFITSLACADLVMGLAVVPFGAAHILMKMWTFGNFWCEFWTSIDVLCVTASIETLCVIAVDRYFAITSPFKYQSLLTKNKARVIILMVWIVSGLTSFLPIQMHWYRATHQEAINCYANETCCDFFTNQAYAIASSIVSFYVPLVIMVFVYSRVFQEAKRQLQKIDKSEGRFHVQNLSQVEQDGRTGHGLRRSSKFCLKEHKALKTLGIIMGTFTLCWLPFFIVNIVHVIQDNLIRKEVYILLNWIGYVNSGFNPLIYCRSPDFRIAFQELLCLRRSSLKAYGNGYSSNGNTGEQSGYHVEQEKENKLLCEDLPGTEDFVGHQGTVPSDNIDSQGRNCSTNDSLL
Summary of the method: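 Assay format: CHO-ADRB2 cells, 18-20hr seeding at 37C/5% CO2, then compound plus 1nM isoproterenol agonist mix for 0.5hr RT. Homogeneous time-resolved fluorescence cAMP detection after 1hr, expressed as 665/615 nm ratio.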

[17] = molecular target: D(2) dopamine receptor (Homo sapiens) (UniProt P14416); assay: Dopamine D2 receptor (DRD2) small molecule agonists, cell-based qHTS assay (AID 1963594); also: nearly all actives have a fitted effect of over 35% in size
Sequence of D(2) dopamine receptor (Homo sapiens) (P14416 whole entry, looked up): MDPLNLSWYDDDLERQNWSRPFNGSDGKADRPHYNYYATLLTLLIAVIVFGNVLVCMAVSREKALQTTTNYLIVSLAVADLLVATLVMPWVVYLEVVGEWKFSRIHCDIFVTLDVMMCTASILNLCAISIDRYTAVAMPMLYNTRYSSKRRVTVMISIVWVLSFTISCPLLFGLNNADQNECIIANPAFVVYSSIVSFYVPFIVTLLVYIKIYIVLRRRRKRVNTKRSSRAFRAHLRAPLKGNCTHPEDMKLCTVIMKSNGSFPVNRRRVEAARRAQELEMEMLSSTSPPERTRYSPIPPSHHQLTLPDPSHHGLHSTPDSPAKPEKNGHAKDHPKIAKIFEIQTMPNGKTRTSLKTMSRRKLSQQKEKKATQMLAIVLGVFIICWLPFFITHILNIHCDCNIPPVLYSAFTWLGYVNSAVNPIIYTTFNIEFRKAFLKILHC
Summary of the method: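 cAMP accumulation in DRD2-HEK293 cells measured by HTRF after 1 h detection; compounds added 10 min before NKH477 (200nM […]) forskolin-analogue stimulation, 30 min at room temperature, with Ro20-1724 present at 0.1 mM final.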

[18] = molecular target: D(2) dopamine receptor (Homo sapiens) (UniProt P14416); assay: Dopamine D2 receptor (DRD2) small molecule antagonists, cell-based qHTS assay (AID 1963595; active = well fitted inhibition curve with a large enough effect in the signal ratio in the repeat runs, with a control signal flat; the % refers to the signal ratio)
Summary of the method: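 Cells were plated and grown for 24 h at 37 °C. Ro20-1724 (0.1 mM final) went in first, then compound for 10 min. NKH477 (200 nM) with quinpirole (12 nM) followed for 30 min at RT, then HTRF detection reagents for 1 h.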

[19] = cAMP Responsive Elements (CRE) small molecule antagonists, cell-based qHTS assay (AID 1963591; active = well fitted inhibition curve with a large enough effect in the signal ratio in the repeat runs, not every such curve was filed as active; the % refers to the signal ratio)
Summary of the method: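 Antagonist mode: compounds are added alongside the adenylyl cyclase activator NKH477 (0.25 uM final) to CRE-bla HEK293T cells for 3 h. LiveBLAzer FRET substrate, 2 h at room temperature, reports bla expression.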

[20] = molecular target: Muscarinic acetylcholine receptor M1 (Homo sapiens) (UniProt P11229); assay: Cholinergic receptor muscarinic 1 (CHRM1) small molecule antagonists, cell-based qHTS assay (AID 1963588); also: nearly all actives have a fitted effect of over 40% in size
Summary of the method: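 Compounds were tested at 15 concentrations in three independent runs. Dye-loaded CHRM1-CHO cells were exposed 5 min at room temperature before stimulation by acetylcholine added at 50nM. Intracellular calcium was read kinetically on FDSS for 3 min.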
% is scaled to controls: 0 for no effect and ±100 for the full control effect.

CO[Si](C)(OC)c1ccccc1
inactive: Potency [1] | Potency [2] | Potency [3] | outcome [4] | outcome [5] | Potency [6] | Potency [7] | Potency [8] | Potency [9] | Potency [10] | Potency [11] | Potency [12] | Potency [13] | Potency [14] | Potency [15] | Potency [16] | Potency [17] | Potency [18]

Cc1cc(O)c(C)c(C)c1O
inactive: Potency [1] | Potency [2] | Potency [3] | outcome [4] | outcome [5] | Potency [6] | Potency [7] | Potency [8] | Potency [9] | Potency [10] | Potency [11] | Potency [12] | Potency [13] | Potency [14] | Potency [15] | Potency [19] | Potency [17] | Potency [18]

C=CCON/C(CCC)=C1\C(=O)CC(C)(C)C(C(=O)OC)=C1O
inactive: Potency [1] | Potency [2] | Potency [3] | outcome [4] | outcome [5] | Potency [6] | Potency [7] | Potency [8] | Potency [9] | Potency [10] | Potency [11] | Potency [12] | Potency [13] | Potency [15] | Potency [19] | Potency [16] | Potency [17] | Potency [18]
active: Potency [14] 4.84 µM

Cc1cnc(C)c(C)n1
inactive: Potency [1] | Potency [2] | Potency [3] | outcome [4] | outcome [5] | Potency [6] | Potency [7] | Potency [8] | Potency [9] | Potency [10] | Potency [11] | Potency [12] | Potency [13] | Potency [14] | Potency [15] | Potency [19] | Potency [16] | Potency [17] | Potency [18]

CC(NN)c1ccccc1 (configuration not stated)
inactive: activity change, negative = cytotoxicity [1] -0.107% [at 19 µM] | activity, positive = activation [2] -1.07% [at 19 µM] | activity change [3] -0.677% [at 11.8 µM, active compounds read high] | activation [4] -0.175% [at 15.8 µM] | activation [5] -1.16% [at 11.8 µM] | activation [6] -2.41% [at 13.5 µM] | activation [7] -0.8% [at 13.6 µM] | activity change, negative = cytotoxicity [8] -4.08% [at 13.5 µM] | activity change, negative = cytotoxicity [9] 2.75% [at 13.5 µM] | activity change, negative = cytotoxicity [10] 23.1% [at 13.5 µM] | activation [11] -1.5% [at 13.5 µM] | activity, negative = inhibition [12] 14.8% [at 12.7 µM] | activation [13] 1.19% [at 15.9 µM] | activity, negative = inhibition [20] 10.3% [at 12.6 µM] | activity change, negative = inhibition [19] -6.39% [at 18.9 µM] | activity change, negative = inhibition [16] 10.7% [at 19 µM] | activation [17] 12.1% [at 19 µM] | activity change, negative = inhibition [18] 4.23% [at 18.9 µM]

Nc1ccc(C(=O)Oc2ccccc2)c(O)c1
inactive: Potency [1] | Potency [2] | Potency [3] | outcome [4] | outcome [5] | Potency [6] | Potency [7] | Potency [8] | Potency [9] | Potency [10] | Potency [11] | Potency [12] | Potency [13] | Potency [14] | Potency [15] | Potency [19] | Potency [17] | Potency [18]

CC(C)=CCC/C(C)=C/COC=O
inactive: Potency [1] | Potency [2] | Potency [3] | outcome [4] | outcome [5] | Potency [6] | Potency [7] | Potency [8] | Potency [9] | Potency [10] | Potency [11] | Potency [12] | Potency [13] | Potency [14] | Potency [15] | Potency [19] | Potency [17] | Potency [18]

CC(N)C(=O)OC(C)(C)Cc1ccc(Cl)cc1 (configuration not stated)
inactive: Potency [1] | Potency [2] | Potency [3] | outcome [4] | outcome [5] | Potency [6] | Potency [7] | Potency [8] | Potency [9] | Potency [10] | Potency [11] | Potency [12] | Potency [20] | Potency [14] | Potency [15] | Potency [19] | Potency [16] | Potency [18]

CNC(=O)c1ccccc1Sc1ccc2c(/C=C/c3ccccn3)n[nH]c2c1
inactive: Potency [1] | Potency [3] | outcome [4] | outcome [5] | Potency [6] | Potency [7] | Potency [8] | Potency [9] | Potency [10] | Potency [12] | Potency [13] | Potency [14] | Potency [16] | Potency [17]
active: Potency [2] 0.0841 µM | Potency [11] 1.41 µM
